Results as given in PubChem BioAssay.
The source made the active and inactive calls.

Legend:
[1] = tested on: Plasmodium falciparum Sir2 (PF13_0152, Sir2A); experiment: Plasmodium falciparum Sir2A binding compounds – biochemical, small-molecule microarray, 635 nm fluorescence, primary screen (AID 1098); details: fluorescence 635 nm, higher = more signal;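 note: score merges spot fluorescence intensity with its signal-to-noise ratio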
[2] = probe aDKK1 binding to arrayed compounds – biochemical, biotinylated probe, 635/667 nm fluorescence, primary screen (AID 1099); details: small-molecule microarray, higher = more signal;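 note: score merges 667nm spot fluorescence with signal to noise across triplicate slides; reference of the scale not given here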
[3] = probe aCHRDL2 binding to arrayed compounds – biochemical, biotinylated probe, 635/667 nm fluorescence, primary screen (AID 1100); details: small-molecule microarray, higher = more signal
[4] = change in splice reporter luminescence, either direction, cell-based, HEK293, spliceosome inhibition project, primary screen (AID 1101); details: HEK293 splicing luciferase reporter, 24 h, higher = more signal, called active from +8 up or from −8 down;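 note: HEK293 cells carrying a splicing-competent luciferase reporter gene; test concentration not given here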
[5] = biological target: Fibroblast growth factor 10 (Homo sapiens) (UniProt O15520); experiment: compounds binding fibroblast growth factor 10 – biochemical, small-molecule microarray, 635 nm fluorescence, primary screen (AID 1102); details: FGF10 binding, fluorescence 635 nm, higher = more signal
[6] = tested on: glycogen synthase kinase-3 (GSK3A per assay name; protocol says GSK3B); experiment: compounds binding glycogen synthase kinase-3 – biochemical, small-molecule microarray, 635 nm fluorescence, GSK3A, primary screen (AID 1103); details: fluorescence 635 nm, higher = more signal; note: the record names both GSK3A and GSK3B
[7] = biological target: Epidermal growth factor receptor (Homo sapiens) (UniProt P00533); experiment: compounds binding epidermal growth factor receptor – biochemical, small-molecule microarray, 635 nm fluorescence, primary screen (AID 1104); details: EGFR binding, higher = more signal;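 note: score merges 667 nm emission intensity with spot signal to noise over triplicate slides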
[8] = biological target: Follistatin-related protein 3 (Homo sapiens) (UniProt O95633); experiment: compounds binding follistatin-related protein 3 – biochemical, small-molecule microarray, 635 nm fluorescence, primary screen (AID 1105); details: FSTL3 binding, higher = more signal;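 note: score merges emission near 667 nm and signal to noise per printed spot across three slides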
[9] = biological target: Dickkopf-related protein 1 (Homo sapiens) (UniProt O94907); experiment: small molecules binding DKK1 protein – biochemical, small-molecule microarray, 635 nm fluorescence scan, primary screen (AID 1106); details: higher = more signal;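 note: score merges emission near 667 nm with signal to noise over three replicate slides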
[10] = tested on: Inhibin beta A chain (activin A); experiment: small molecules binding activin A – biochemical, small-molecule microarray, 635 nm fluorescence scan, primary screen (AID 1107); details: INHBA, higher = more signal;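 note: mouse activin A protein probed at 4.33 µg/mL on printed slides; score merges bound-protein fluorescence near 667 nm with spot signal-to-noise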

Epidermal growth factor receptor (Homo sapiens), sequence (P00533 whole entry, looked up): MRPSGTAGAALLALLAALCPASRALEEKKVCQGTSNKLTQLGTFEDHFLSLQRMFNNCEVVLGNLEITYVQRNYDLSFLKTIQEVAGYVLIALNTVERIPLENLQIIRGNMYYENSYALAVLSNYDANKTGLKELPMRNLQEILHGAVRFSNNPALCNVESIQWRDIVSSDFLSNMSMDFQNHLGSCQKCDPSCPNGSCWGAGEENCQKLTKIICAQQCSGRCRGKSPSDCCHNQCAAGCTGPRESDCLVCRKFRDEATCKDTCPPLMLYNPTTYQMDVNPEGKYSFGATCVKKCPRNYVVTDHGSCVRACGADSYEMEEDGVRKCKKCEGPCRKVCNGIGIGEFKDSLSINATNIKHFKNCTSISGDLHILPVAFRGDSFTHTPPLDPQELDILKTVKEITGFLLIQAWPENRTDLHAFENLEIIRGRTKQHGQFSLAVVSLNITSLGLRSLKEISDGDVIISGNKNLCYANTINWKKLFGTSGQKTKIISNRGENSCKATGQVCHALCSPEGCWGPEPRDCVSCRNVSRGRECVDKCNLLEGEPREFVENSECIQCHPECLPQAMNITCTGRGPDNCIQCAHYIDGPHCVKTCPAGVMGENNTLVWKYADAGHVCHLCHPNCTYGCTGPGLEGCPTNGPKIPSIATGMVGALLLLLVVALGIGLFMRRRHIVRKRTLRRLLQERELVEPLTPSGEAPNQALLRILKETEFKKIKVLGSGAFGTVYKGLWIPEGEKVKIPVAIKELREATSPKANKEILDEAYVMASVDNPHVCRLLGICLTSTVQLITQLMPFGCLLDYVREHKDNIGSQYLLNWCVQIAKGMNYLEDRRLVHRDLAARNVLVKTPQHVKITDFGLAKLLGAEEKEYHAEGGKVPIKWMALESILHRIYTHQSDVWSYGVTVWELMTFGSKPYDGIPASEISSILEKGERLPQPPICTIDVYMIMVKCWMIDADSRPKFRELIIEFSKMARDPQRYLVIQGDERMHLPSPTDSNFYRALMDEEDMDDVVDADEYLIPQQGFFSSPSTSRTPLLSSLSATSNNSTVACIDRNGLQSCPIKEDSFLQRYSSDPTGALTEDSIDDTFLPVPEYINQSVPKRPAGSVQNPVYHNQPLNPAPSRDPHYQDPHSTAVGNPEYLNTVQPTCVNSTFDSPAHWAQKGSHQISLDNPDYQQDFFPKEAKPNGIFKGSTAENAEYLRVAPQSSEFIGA
Dickkopf-related protein 1 (Homo sapiens), sequence (O94907 whole entry, looked up): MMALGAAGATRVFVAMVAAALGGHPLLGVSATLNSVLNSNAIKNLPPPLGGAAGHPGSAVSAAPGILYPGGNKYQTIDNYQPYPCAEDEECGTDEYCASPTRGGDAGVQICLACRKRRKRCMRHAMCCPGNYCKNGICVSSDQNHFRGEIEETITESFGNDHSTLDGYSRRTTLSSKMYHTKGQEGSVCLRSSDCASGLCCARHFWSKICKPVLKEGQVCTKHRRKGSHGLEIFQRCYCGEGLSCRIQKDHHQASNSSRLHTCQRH
Fibroblast growth factor 10 (Homo sapiens), sequence (O15520 whole entry, looked up): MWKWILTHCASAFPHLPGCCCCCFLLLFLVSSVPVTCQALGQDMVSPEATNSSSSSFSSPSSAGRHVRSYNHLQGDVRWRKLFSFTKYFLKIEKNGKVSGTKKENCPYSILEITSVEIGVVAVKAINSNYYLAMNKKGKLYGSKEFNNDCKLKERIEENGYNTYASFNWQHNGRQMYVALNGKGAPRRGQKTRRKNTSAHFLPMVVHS
Follistatin-related protein 3 (Homo sapiens), sequence (O95633 whole entry, looked up): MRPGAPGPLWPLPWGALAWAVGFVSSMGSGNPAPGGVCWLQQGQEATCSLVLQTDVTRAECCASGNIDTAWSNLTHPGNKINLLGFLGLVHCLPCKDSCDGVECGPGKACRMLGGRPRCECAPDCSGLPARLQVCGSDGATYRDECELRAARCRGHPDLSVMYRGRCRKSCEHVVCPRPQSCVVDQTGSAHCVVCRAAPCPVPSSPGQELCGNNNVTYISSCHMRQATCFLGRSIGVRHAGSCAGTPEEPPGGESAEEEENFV

Compound	composite z-score [1]	composite z-score [2]	composite z-score [3]	z-score [4]	composite z-score [5]	composite z-score [6]	composite z-score [7]	composite z-score [8]	composite z-score [9]	composite z-score [10]
CCOC(=O)CCN1C(=O)[C@H]2[C@H]3[C@H](O)[C@H](O)CC(=O)[C@@H]3CC[C@H]2C1=O	0.414	-0.0674	-0.834	0.283 (inactive)	1.1	0.917	0.591	1.15	0.935	-0.37
COC(=O)CC=C[C@@H](C)[C@@H](C=NOC(C)CN1CCCCc2nc(C)c(C)cc21)OC (stereo not given in full)	0.519	-0.343	-0.613	0.854 (inactive)	-0.285	0.959	0.686	0.975	1.33	1.19
CO[C@@H]1COC(=O)[C@@H]2CCCN2C(=O)[C@@H](C)COC(=O)CCC[C@H]1C	0.877	-0.331	-0.624	-1.27 (inactive)	0.981	0.561	0.38	0.621	0.661	-0.751
C[C@H]1CC[C@@H](C(=O)O)N[C@@H]1c1ccc(C#Cc2ccccc2)cc1	0.194	0.0274	-0.273	0.29 (inactive)	1.24	1.1	0.935	1.31	1.07	1.01
CC(CCN1CCc2nc(-c3ccccc3)c(-c3ccccc3)cc2C1)=NO[C@H](C)c1cn([C@H](CO)Cc2ccccc2)nn1	0.343	-0.0154	0.407	-0.534 (inactive)	-0.356	-0.135	-0.0273	0.177	-0.193	1.09
CO[C@H]1COC(=O)[C@H](C)COC(=O)[C@@H](OCc2ccccc2)C=C[C@@H]1C	-0.0072	-0.386	-0.743	0.0228 (inactive)	0.083	-0.357	0.274	-0.266	0.32	0.251
C=CC[C@@H]1C=C[C@H](ON=CC[C@@H]2C=C[C@H](OC(C)=O)[C@@H](COC(C)=O)O2)[C@@H](CO)O1	1.01	0.182	-0.293	0.743 (inactive)	0.262	0.765	0.661	1.17	0.764	0.211
CC[C@@H](c1ccccc1)n1c(=O)n2n(c1=O)[C@H]1[C@H](O)[C@@H]3O[C@@H]3C(=NOCc3ccccc3)[C@H]1CC2	0.217	-0.148	-0.406	2.5 (inactive)	0.487	-0.0586	0.123	0.489	0.235	0.517
COC(=O)[C@@H]1CC[C@H](C)[C@@H](c2ccc(Br)cc2)N1C[C@H](O)CN=[N+]=[N-]	0.0722	-0.234	0.0248	-0.812 (inactive)	0.248	-0.154	0.385	-0.347	-0.148	0.616
CC(CCN1CCCCc2nc(C)c(C)cc21)=NO[C@H](C)c1cn([C@@H]2COC[C@H]2O)nn1	0.742	-0.404	-0.961	1.09 (inactive)	1.23	1.16	1.61	1.43	2.15	1.21
CC(=O)OC[C@H]1O[C@H](CC=NOC(C)CN2CCCc3nc(C)c(C)cc32)C=C[C@@H]1OC(C)=O (stereo not given in full)	0.104	-0.104	-0.457	0.184 (inactive)	0.708	0.961	0.383	0.834	0.578	0.8
COC(=O)[C@H](C)NC(=O)CC=C[C@@H](C)[C@@H]1C=C[C@H](O)[C@@H](CO)O1	0.141	-0.607	-1.28	0.386 (inactive)	0.6	0.902	0.643	0.948	1.3	0.229
O=C1C=C[C@@H](O)[C@@H]2[C@@H]3C(=O)N(Cc4ccc5c(c4)OCO5)C(=O)[C@@H]3CC[C@@H]12	0.382	-0.0574	-0.528	-0.5 (inactive)	0.515	0.719	0.523	0.579	0.615	-0.513
CC(C)=NOC[C@@H](O)[C@H]1O[C@@H]2OC(C)(C)O[C@@H]2[C@H]1O	0.231	-0.0464	-0.364	0.211 (inactive)	0.392	0.892	0.487	0.434	0.58	0.5
CCOC(=O)[C@H](Cc1ccccc1)NC(=O)CCC1CC(OC(=O)NCc2cccc3ccccc23)CC2(CCCC(COC(=O)NCC3CCCCC3)O2)O1 (stereo not given in full)	0.889	-0.21	-0.53	-0.815 (inactive)	0.781	0.805	0.604	0.872	0.795	0.381
CC(=O)OC[C@H]1O[C@H](C#CCC2CCCCC2)C=C[C@@H]1OC(C)=O	1.26	-0.215	-0.595	-0.531 (inactive)	1.04	0.719	0.362	0.674	0.668	-0.222
O=C1[C@H]2[C@H]3[C@H](O)[C@H](O)CC(=NOC[C@@H](O)COCc4ccco4)[C@@H]3CC[C@H]2C(=O)N1Cc1ccccc1	-0.422	-0.316	-0.611	-0.153 (inactive)	0.146	1.34	0.603	1.51	0.833	1.34
CCN1C(=O)[C@H]2[C@H]3[C@H](O)[C@H](O)CC(=NOCC(C)C)[C@H]3CC[C@H]2C1=O	0.301	-0.311	-0.621	0.72 (inactive)	0.531	0.636	0.732	0.732	0.817	0.122
CC(CCN1CCCCc2nc(C)c(C)cc21)=NOC[C@@H](O)[C@H]1O[C@@H]2OC(C)(C)O[C@@H]2[C@H]1O	0.577	-0.32	-1.02	0.595 (inactive)	0.313	0.397	0.774	0.718	0.874	-0.0196
CO[C@H]1COC(=O)CC=C[C@@H](C)COC(=O)[C@H]2CCCN2C(=O)CC=C[C@H]1C	1.3	-0.268	-1.16	-0.104 (inactive)	0.756	1.01	1.29	1.45	1.9	1.32
C[C@@H]1CC[C@H]2C(=O)OC(Cc3ccccc3)CN2[C@H]1c1ccc(Br)cc1 (stereo not given in full)	0.413	-0.193	-0.312	0.264 (inactive)	0.524	0.255	0.0012	0.141	-0.0094	0.445
CC(=O)OC[C@H]1O[C@@H](ON=C2[C@H]3CCn4c(=O)n(-c5ccccc5)c(=O)n4[C@H]3[C@H](O)[C@@H]3O[C@H]23)[C@H](OC(C)=O)[C@@H](OC(C)=O)[C@@H]1OC(C)=O	0.242	-0.425	-0.43	0.764 (inactive)	0.614	0.913	0.519	0.387	0.731	-0.1
C[C@@H](c1ccccc1)N1C(=O)[C@H]2[C@H]3[C@H](O)[C@H](O)CC(=NOC[C@@H](O)COCc4ccco4)[C@H]3CC[C@H]2C1=O	0.975	-0.427	-1.27	0.319 (inactive)	-0.185	1.21	1.07	1.14	1.59	0.574
C#CCCCON=C1C[C@@H](O)[C@@H](O)[C@@H]2[C@@H]3C(=O)N(C[C@@H]4CCCO4)C(=O)[C@@H]3CC[C@@H]12	0.44	-0.244	-0.362	-0.28 (inactive)	0.732	0.223	0.469	0.67	0.449	0.397
